These results are taken from PubChem BioAssay.

Activity calls are given as the source filed them. Unless noted, how the calls were made is not given here.

A short description of assay [1]: compound effects on lung adenocarcinoma cell viability – A549, calcein-AM fluorescence, 48 h, basal, profiling panel (AID 1162). Further: test concentration not given here. Conditions: higher = more signal.
The nature of assay [2]: compound effects on differentiated 3T3-L1 adipocyte viability – cell-based, 3T3-L1 adipocytes, calcein-AM fluorescence, 48 h, basal, profiling panel (AID 1163). Further: test concentration not given here. The settings on record: 3T3-L1 adipocytes viability, higher = more signal.
A short description of assay [3]: compound effects on hepatocellular carcinoma cell viability – HepG2, calcein-AM fluorescence, 48 h, basal, profiling panel (AID 1164). Further: test concentration not given here. The settings on record: higher = more signal.
Assay [4] is described as follows: compound effects on multiple myeloma cell viability – MM1S, calcein-AM fluorescence, 48 h, basal, profiling panel (AID 1165). Further: test concentration not given here. Conditions: higher = more signal.
A short description of assay [5]: calcein-AM signal in unstimulated myeloma cells – cell-based, calcein-AM fluorescence, 48 h, PK04 Diversity Set, profiling panel (AID 1166).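 Further: cells grown under basal conditions without added stimulus; test concentration not given here.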 Conditions: RPMI8226 myeloma viability, higher = more signal.
A short description of assay [6]: JC-1 mitochondrial signal, unstimulated HepG2 cells – cell-based, JC-1 fluorescence, 24 h, 100 nL compound, profiling panel (AID 1167). Further: test concentration not given here. Conditions: HepG2 mitochondrial potential, higher = more signal.
The nature of assay [7]: JC-1 mitochondrial signal, unstimulated adipocytes – cell-based, JC-1 fluorescence, 3T3-L1 adipocytes, 24 h, 100 nL compound, profiling panel (AID 1168). Further: test concentration not given here. Conditions: JC-1 mitochondrial fluorescence, higher = more signal, called active from +8 up or from −8 down.
Assay [8] is described as follows: JC-1 mitochondrial signal, unstimulated myeloma cells – cell-based, JC-1 fluorescence, RPMI8226, 24 h, 100 nL compound, profiling panel (AID 1169). Further: test concentration not given here. The settings on record: JC-1 mitochondrial potential fluorescence, higher = more signal.
A short description of assay [9]: JC-1 mitochondrial signal, unstimulated MM1S myeloma – cell-based, JC-1 fluorescence, 24 h, 100 nL compound, profiling panel (AID 1170). Further: test concentration not given here. The settings on record: MM1S mitochondrial potential, higher = more signal.
Assay [10] is described as follows: resazurin metabolic signal in A549 cells – cell-based, resazurin fluorescence, 24 h, PK04 Diversity Set, profiling panel (AID 1171). Further: test concentration not given here. Conditions: A549 viability, higher = more signal, called active from +8 up or from −8 down. (In general: Alamar Blue is a resazurin reagent that responds to reducing activity.)
A short description of assay [11]: resazurin metabolic signal in HepG2 cells – cell-based, resazurin fluorescence, 24 h, PK04 Diversity Set, profiling panel (AID 1172). Further: test concentration not given here. The settings on record: HepG2 viability, higher = more signal.
Assay [12] is described as follows: budding yeast growth changes without added modifier – OD600, strain BY4716, 24 h, basal condition, primary screen (AID 1173). Conditions: S. cerevisiae BY4716 growth, OD600, 24 h; higher = more signal, called active from +8 up or from −8 down.
Assay [13] can be described thus: viability profiling in MM1S myeloma cells – cell-based, resazurin fluorescence, basal, 24 h, PK04 Diversity Set, profiling panel (AID 1174). Further: test concentration not given here. The settings on record: higher = more signal, called active from +8 up or from −8 down.
Assay [14] deals with Dihydroorotate dehydrogenase (quinone), mitochondrial (Plasmodium falciparum (isolate 3D7)) (UniProt Q08210). In words: inhibition of P. falciparum DHODH – biochemical, C-terminal His tag, absorbance 600 nm, primary screen (AID 1175).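 Further: recombinant parasite enzyme with a five histidine tag at its C terminus; test concentration not given here.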 The settings on record: PfDHODH enzyme, DCIP absorbance 600 nm; higher = more signal, called active from +8 up or from −8 down.
Sequence of Dihydroorotate dehydrogenase (quinone), mitochondrial (Plasmodium falciparum (isolate 3D7)) (Q08210 whole entry, looked up): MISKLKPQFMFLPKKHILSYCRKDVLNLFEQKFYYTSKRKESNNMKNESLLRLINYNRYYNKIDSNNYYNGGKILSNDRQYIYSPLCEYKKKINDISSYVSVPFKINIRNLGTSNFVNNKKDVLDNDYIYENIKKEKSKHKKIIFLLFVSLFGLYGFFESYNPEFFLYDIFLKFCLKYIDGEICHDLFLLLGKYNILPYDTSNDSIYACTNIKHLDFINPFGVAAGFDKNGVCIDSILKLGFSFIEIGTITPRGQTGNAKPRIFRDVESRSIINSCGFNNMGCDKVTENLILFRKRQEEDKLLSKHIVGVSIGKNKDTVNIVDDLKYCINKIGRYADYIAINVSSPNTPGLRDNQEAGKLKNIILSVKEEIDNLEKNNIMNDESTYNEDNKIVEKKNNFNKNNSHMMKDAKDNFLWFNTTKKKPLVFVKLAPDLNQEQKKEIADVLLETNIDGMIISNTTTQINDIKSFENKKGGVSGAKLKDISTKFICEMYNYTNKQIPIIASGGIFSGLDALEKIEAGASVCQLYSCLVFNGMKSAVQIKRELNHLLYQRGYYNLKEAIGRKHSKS
Assay [15] is described as follows: inhibition of PAO1 biofilm formation – strain PAO1, LB-PBS medium, absorbance 600 nm, primary screen (AID 1176). Further: test concentration not given here. The settings on record: P. aeruginosa PAO1 growth/biofilm, A600, 12 h; higher = more signal.
The nature of assay [16]: growth modulation of vineyard yeast isolate – strain RM11-1a, OD600, basal, 24 h, primary screen (AID 1177).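 Further: cultures grown under basal conditions with no added stressor; test concentration not given here.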 Conditions: S. cerevisiae RM11-1a growth, OD600, 24 h; higher = more signal, called active from +8 up or from −8 down.
Assay [17] can be described thus: growth of efflux-deficient E. coli DRC39 – strain DRC39, OD650, 24 h, E. coli filamentation inducers, primary screen (AID 1178).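 Further: growth measured as culture turbidity by optical density at 650 nm; test concentration not given here.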 Conditions: E. coli DRC39 acrAB, higher = more signal, called active from +8 up or from −8 down.
Assay [18] in a line: growth of efflux-deficient E. coli DRC39 – strain DRC39, OD650, 48 h, E. coli filamentation inducers, primary screen (AID 1179).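 Further: screen aims at cell division blockers that make cells filament.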 The settings on record: E. coli DRC39 delta-acrAB growth, higher = more signal, called active from +8 up or from −8 down.
Assay [19] is described as follows: viability profiling in RPMI8226 myeloma cells – cell-based, resazurin fluorescence, basal, 24 h, PK04 Diversity Set, profiling panel (AID 1180).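 Further: RPMI8826 multiple myeloma cell line at 5000 cells per well; test concentration not given here.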 Conditions: higher = more signal.
Assay [20] has as its target E3 ubiquitin-protein ligase XIAP (Homo sapiens) (UniProt P98170). In words: small molecules binding XIAP protein – biophysical, small-molecule microarray, fluorescence 635 nm, primary screen (AID 1181).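 Further: score merges 667 nm emission and signal to noise over triplicate slides.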 Conditions: higher = more signal.

Sequence of E3 ubiquitin-protein ligase XIAP (Homo sapiens) (P98170 whole entry, looked up): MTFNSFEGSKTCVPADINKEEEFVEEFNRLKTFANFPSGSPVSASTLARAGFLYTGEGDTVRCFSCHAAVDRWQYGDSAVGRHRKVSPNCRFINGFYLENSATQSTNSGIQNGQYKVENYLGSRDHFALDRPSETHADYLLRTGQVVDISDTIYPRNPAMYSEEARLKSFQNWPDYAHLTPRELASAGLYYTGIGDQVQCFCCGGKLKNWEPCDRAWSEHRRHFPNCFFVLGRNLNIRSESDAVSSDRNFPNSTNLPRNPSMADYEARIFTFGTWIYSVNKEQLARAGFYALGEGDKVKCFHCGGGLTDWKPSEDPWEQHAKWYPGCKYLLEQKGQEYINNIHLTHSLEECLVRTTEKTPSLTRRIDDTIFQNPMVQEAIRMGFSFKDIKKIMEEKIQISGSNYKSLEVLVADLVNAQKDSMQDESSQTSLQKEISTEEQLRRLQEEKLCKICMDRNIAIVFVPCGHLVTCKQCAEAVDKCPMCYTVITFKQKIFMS

Regarding `O=C1C[C@@](C(=O)NCC(F)(F)F)(c2ccc([N+](=O)[O-])cc2)[C@@H](c2ccc(CO)cc2I)N1CC12CC3CC(CC(C3)C1)C2`, the z-score in [1] is -2.05; in assay [2], 0.463; in [3], -5.2; in assay [4] it was -3.84; in assay [5], -4.03; in assay [6] it was -0.436. In addition, the z-score was 2.16 (inactive) in [7]; -0.9 in assay [8]; -2.17 in assay [9]; -3.86 (inactive) in [10]; -4.52 in assay [11]; -1.42 (inactive) in assay [12]. Besides, the z-score in assay [13] is -7.22 (inactive); in assay [15], 1.11 (inactive); in assay [16] it was -0.355 (inactive); in assay [17], 0.213 (inactive); in [18], 1.29 (inactive); in assay [19] it was -6.47. The figures for the composite z-score in assay [14] and in [20] were -1.13 (inactive) and -0.0287, respectively.

Regarding `COC(=O)[C@]1(Cc2ccccc2CN=[N+]=[N-])N=C(c2ccc(OCCCO)cc2)O[C@@H]1c1ccccc1N=[N+]=[N-]`, the z-score in [1] is -3.25; in assay [2], -0.028; in assay [3] it was -5.51; in [4], -3.55; in assay [5], -4; in assay [6], 1.52. For the same molecule, the z-score in assay [7] is -0.387 (inactive); in [8] it was -1.06; in assay [9], -2.47; in assay [10] it was -2.73 (inactive); in assay [11], -2; in [12] it was 1.09 (inactive). Further, the z-score in assay [13] was -4.02 (inactive); in assay [15], 1.06 (inactive); in assay [16], 1.77 (inactive); in [17], 1.74 (inactive); in assay [18] it was 0.918 (inactive); in assay [19] it was -6.89. Also, the composite z-score in [14] is -0.123 (inactive); in assay [20], -0.188.

Take `Cc1ccc(S[C@]2(C(=O)NCc3ccccc3)CC(=O)N(Cc3ccccc3C(F)(F)F)[C@@H]2c2ccc(CO)cc2I)cc1`: the z-score was 1.13 in assay [1]; 0.615 in assay [2]; 0.024 in assay [3]; -2.39 in [4]; -2.16 in assay [5]; -0.741 in assay [6]. Also, the z-score in assay [7] was -0.841 (inactive); in [8] it was -0.491; in assay [9], -0.518; in [10] it was 1.15 (inactive); in assay [11], 0.213; in [12], -5.1 (inactive). Also, the z-score in assay [13] was -2.36 (inactive); in assay [15], -0.239 (inactive); in assay [16], -1.54 (inactive); in assay [17] it was 0.506 (inactive); in assay [18] it was -0.0277 (inactive); in assay [19] it was -1.28. The composite z-score in assay [14] was -1.44 (inactive); in [20] it was -0.135.

As for `COC(=O)Cn1c(C(=O)N(C)C)cc2c1C[C@H]1CN(C(=O)c3ccccc3)[C@@](Cc3ccccc3)(C(=O)OC)[C@@H]21`, the z-score is -0.314 in assay [1]; 0.275 in assay [2]; -0.479 in assay [3]; 0.0914 in assay [4]; -0.512 in [5]; -1.11 in [6]. Besides, the z-score in [7] is -0.327 (inactive); in [8], -0.146; in assay [9], -1.11; in assay [10] it was 0.374 (inactive); in [11], 0.971; in [12], 0.282 (inactive). Moreover, the z-score in assay [13] was 0.52 (inactive); in assay [15] it was -0.747 (inactive); in assay [16], -0.161 (inactive); in [17] it was 0.304 (inactive); in assay [18] it was -1.15 (inactive); in assay [19], 1.09. Moreover, the values for the composite z-score in assay [14] and in assay [20] were -0.777 (inactive) and 0.343, respectively.

As to `COc1ccc([Si](C)(C)[C@@H]2[C@@H](CC(=O)N3CCC[C@H]3CO)O[C@]3(C(=O)N(Cc4cccc(N5C(=O)c6cccc7cccc5c67)c4)c4ccccc43)[C@H]2C)cc1`, the z-score in [1] was -1.07; in [2] it was 1.29; in [3] it was -3.23; in [4], -2.44; in [5], -4.33; in [6], -0.907. Also, the z-score in assay [7] was 0.522 (inactive); in [8], -1.05; in assay [9], -1.01; in assay [10], -1.53 (inactive); in assay [11], -0.49; in [12], 0.313 (inactive). The z-score was -1.84 (inactive) in [13]; 0.343 (inactive) in [15]; 0.0797 (inactive) in assay [16]; 0.995 (inactive) in assay [17]; 0.787 (inactive) in [18]; -1.53 in assay [19]. In addition, the composite z-score was -1.54 (inactive) in assay [14] and 0.0834 in assay [20].

As to `CCOC(=O)C[C@H]1[C@H](OC(=O)c2cc3ccccc3oc2=O)[C@@H](NC(=O)Cc2ccc(OC)cc2)c2cc(OCCCO)ccc2N1C(=O)Cc1ccc(OC)cc1`, the z-score in [1] is 1.16; in assay [2], 1.68; in assay [3], 0.37; in assay [4] it was 0.789; in assay [5] it was 0.148; in assay [6], 0.164. Also, the z-score in assay [7] was -0.3 (inactive); in assay [8] it was 0.301; in assay [9] it was -0.985; in [10], 0.551 (inactive); in assay [11], 1.04; in assay [12], -3.03 (inactive). Besides, the z-score in [13] is 1.26 (inactive); in assay [15], -0.234 (inactive); in [16], -1.01 (inactive); in assay [17] it was 1.76 (inactive); in [18] it was 0.248 (inactive); in [19], 0.918. For the same molecule, the composite z-score in assay [14] was -0.317 (inactive); in assay [20] it was 0.177.

As for `COC(=O)C(CC#Cc1ccc2c(c1)[C@]1(C(=O)N2)[C@H](C(=O)NC[C@H](O)c2ccccc2)[C@H]2C(=O)O[C@H](c3ccccc3)[C@H](c3ccccc3)N2[C@@H]1c1ccc(O)cc1)C(=O)OC`, the z-score is -0.244 in [1]; -1.56 in assay [2]; -0.0776 in [3]; -1.46 in [4]; -1.97 in assay [5]; -2.14 in [6]. Also, the z-score in assay [7] is -1.75 (inactive); in [8], -0.933; in assay [9], -0.492; in assay [10], 0.489 (inactive); in [11], 0.155; in assay [12], 0.455 (inactive). For the same molecule, the z-score in [13] is 0.515 (inactive); in assay [15], 1.05 (inactive); in assay [16], 0.518 (inactive); in [17] it was -0.196 (inactive); in assay [18], -0.556 (inactive); in assay [19], -0.464. The composite z-score in assay [14] was -5.06 (inactive); in assay [20] it was 0.076.

Turning to `C=C(C(=O)CC[C@@H](OC(=O)c1ccccc1-c1ccccc1C(=O)O)c1ccc(CO)o1)C(C)C`, the z-score in assay [1] was -0.656; in assay [2] it was 0.231; in assay [3], 0.473; in assay [4] it was -1.33; in assay [5] it was -0.951; in [6], -1.54. Further, the z-score in assay [7] is -0.747 (inactive); in assay [8], -0.479; in assay [9] it was -0.0298; in [10], -0.359 (inactive); in assay [11] it was -0.31; in assay [12], -0.317 (inactive). For the same molecule, the z-score in assay [13] is 0.114 (inactive); in assay [15], 1.63 (inactive); in assay [16], 0.0083 (inactive); in assay [17], 0.159 (inactive); in assay [18] it was -0.171 (inactive); in assay [19], 0.16. For the same molecule, the values for the composite z-score in assay [14] and in assay [20] were -2.18 (inactive) and -0.282, respectively.
